Screening results: PubChem, National Center for Advancing Translational Sciences (NCATS)
Most compounds without a hit are left out; they make up all but 9.2% or so of the library.
FLuc counter – counter-screen for miR-21 project: firefly luciferase inhibitors or activators; P08659; purified FLuc, Km substrates, luminescence inhibition; Potency, µM (doses to about 57.5 µM), hits mostly inhibitors; 360,000 tested, 6.9% active; also: nearly all actives have a fitted effect of over 55% in size
Target sequence (P08659 whole entry, looked up): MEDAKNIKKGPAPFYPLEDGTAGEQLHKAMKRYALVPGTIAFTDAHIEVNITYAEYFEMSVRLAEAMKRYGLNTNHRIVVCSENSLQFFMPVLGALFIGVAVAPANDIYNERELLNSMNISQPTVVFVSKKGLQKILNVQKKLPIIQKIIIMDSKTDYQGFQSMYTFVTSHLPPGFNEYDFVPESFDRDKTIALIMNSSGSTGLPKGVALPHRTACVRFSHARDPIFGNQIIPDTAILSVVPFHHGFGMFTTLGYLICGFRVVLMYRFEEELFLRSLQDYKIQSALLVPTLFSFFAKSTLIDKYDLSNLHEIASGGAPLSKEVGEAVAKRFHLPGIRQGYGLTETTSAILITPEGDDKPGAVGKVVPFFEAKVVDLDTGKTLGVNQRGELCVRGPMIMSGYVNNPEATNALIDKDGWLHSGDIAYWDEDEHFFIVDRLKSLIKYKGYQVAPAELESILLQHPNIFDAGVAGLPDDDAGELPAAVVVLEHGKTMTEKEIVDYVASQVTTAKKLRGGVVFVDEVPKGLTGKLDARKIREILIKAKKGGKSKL
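Biochemical qHTS of compounds, final roughly 60 µM downward over six points, against 10 nM purified firefly luciferase using Km concentrations of substrates (10 uM D-luciferin, 10 uM ATP) in Tris acetate pH 7.5 buffer; luminescence output.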
ELG1 genotoxic – inducers of genotoxicity in HEK293T ELG1-luciferase cells. HEK293T ELG1-luciferase reporter, luminescence, 16 h. Potency, µM (doses to about 46 µM), hits mostly activators. 330,000 tested, 1.3% active. AID 504466; also: nearly all actives have a fitted effect of over 60% in size
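DMSO vehicle served as control against compound-treated ELG1-luciferase HEK293T cells; exposure lasted 16 hr at 37 °C and 5% CO2, followed by ONE-Glo luminescence detection after 30 min.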
NPC1 promoter act – activates the NPC1 promoter | Huh7 NPC1 promoter luciferase reporter, 24 h | Potency, µM (titrated, usually from 9.22 µM), usual class: activators | 320,000 tested, 2.4% active | AID 485313; also: nearly all actives have a fitted effect of over 60% in size
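Stable NPC1-promoter luciferase Huh7 line; cpd (DMSO) 24 h, 37 °C, 5% CO2; Amplite luciferase reagent 10 min RT; luminescence readout. qHTS format.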
SMN2 splice up – enhancers of SMN2 splice variant expression. HEK293 SMN2-luciferase splicing reporter, luminescence, 30-36 h. Potency, µM (highest dose often 46.1 µM), hits mostly activators. 210,000 tested, 2.8% active; also: nearly all actives have a fitted effect of over 55% in size
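HEK293 cells carry an SMN2 minigene-luciferase reporter in which exon 7 inclusion puts luciferase in frame. Cells were seeded at 2000 cells/well, attached for 10-12 hours, then exposed to compounds for 30-36 hours at 37C before ONE-Glo luminescence.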
Rab9 prom act – Rab9 promoter activation; Huh7 Rab9 promoter-luciferase reporter, luminescence, 24 h; Potency, µM (series often up to 9.22 µM), most hits filed as activators; 320,000 tested, 2.8% active; AID 485297; also: nearly all actives have a fitted effect of over 60% in size
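Huh7 reporter line, Rab9 promoter upstream of luciferase. Compound exposure 24 h at 37 °C in reduced-serum medium with 10% FBS. Read-out: luminescence.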
ELG1 DNA repair – blocks ELG1-dependent DNA repair in HEK293T cells; HEK293T ELG1-luciferase reporter, luminescence, 16 h; DNA damage induced by 5-fluorouridine; 330,000 tested, 2.3% active; Potency, µM (top dose mostly 46.1 µM), most hits filed as inhibitors; AID 504467; also: nearly all actives have a fitted effect of over 55% in size
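5-Fluorouridine DNA damage + compound/DMSO, 2,000 cells/well, 16 h, 37 °C/5% CO2. ONE-Glo, 30 min RT, luminescence. Readout = decrease in reporter signal.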
Of the large screens only hits and unclear results are named; the others gave an inactive call. Calls follow the shape of the dose curve; as a rule, active = well fitted curve in the direction sought with a large enough effect; inconclusive = small, poorly fitted or top-dose-only effect, or another doubt; inactive = no such curve, though single readings can be large; an effect the other way counts as inactive or inconclusive.

N#C/C(=C\c1ccco1)C(=O)Nn1cnnc1	none
Cc1ccc2[nH]c3c(c2c1)CCc1cn[nH]c1-3	FLuc counter 10.7µM, NPC1 promoter act inconclusive, Rab9 prom act inconclusive
COc1ccc(C(CC(=O)c2ccc(C)cc2)C(C#N)C#N)cc1OC (stereo unspecified)	ELG1 DNA repair inconclusive
O=Cc1c(-c2ccccc2)cc2oc3ccccc3cc1-2	FLuc counter 0.76µM, ELG1 genotoxic 3.7µM, Rab9 prom act 3.5µM, ELG1 DNA repair inconclusive (no result: SMN2 splice up)
CC(=O)Nc1ccc(-c2cn3cc(C)ccc3n2)cc1	FLuc counter 1.9µM, ELG1 genotoxic inconclusive, NPC1 promoter act 3.16µM, SMN2 splice up 4.47µM, Rab9 prom act 1µM, ELG1 DNA repair inconclusive
CCOC(=O)c1c(NC2OC(=O)c3c2ccc(OC)c3OC)sc(C(=O)OC(C)(C)C)c1C (stereo unspecified)	FLuc counter 17µM, ELG1 genotoxic inconclusive, ELG1 DNA repair inconclusive (no result: SMN2 splice up)
FC(F)(F)c1nc(-c2cccs2)ncc1-c1nnnn1-c1ccc(Cl)cc1	ELG1 DNA repair 21µM
O=C(CNC(=O)c1cccc(F)c1)N/N=C/c1cccs1	FLuc counter inconclusive (no result: SMN2 splice up)
Cc1ccccc1C(=O)O/N=C1\CCS(=O)(=O)c2sccc21	FLuc counter 0.601µM, ELG1 genotoxic 11.6µM, NPC1 promoter act inconclusive, Rab9 prom act inconclusive, ELG1 DNA repair inconclusive
O=C(NCCS(=O)(=O)N1CCN(c2ccc(F)cc2)CC1)c1cccc(C(F)(F)F)c1	none (no result: ELG1 genotoxic, NPC1 promoter act, SMN2 splice up, Rab9 prom act, ELG1 DNA repair)
Cc1ccccc1NC(=O)Cc1nc(COC(=O)C(NC(=O)c2ccccc2C)C(C)C)cs1 (stereo unspecified)	none (no result: FLuc counter, SMN2 splice up)
CCC(C)c1ccc(NC(=O)N2CCOCC2)cc1 (stereo unspecified)	FLuc counter 15µM, ELG1 genotoxic inconclusive, NPC1 promoter act 2.5µM, Rab9 prom act 2.5µM, ELG1 DNA repair inconclusive (no result: SMN2 splice up)
Cc1ccc(NC(=O)CSc2nc3ccccc3c(=O)n2CCCN2CCCCC2)cc1Cl	none
COc1ccc(NC(=O)COC(=O)CCCC2=NS(=O)(=O)c3ccccc3N2)cc1	none (no result: SMN2 splice up)
C=CC[C@@](C(C)=O)(C(=O)OC)C(NC(=O)OC)c1ccccc1 (stereo partly specified)	none (no result: FLuc counter, ELG1 genotoxic, NPC1 promoter act, Rab9 prom act, ELG1 DNA repair)
O=C(NC1=NCCS1)c1cc(-c2ccc(F)cc2)nc2ccccc12	FLuc counter 5.36µM, ELG1 DNA repair inconclusive
Cc1[nH]c2ccccc2c1/C=N/NC(=O)c1cccc(F)c1	FLuc counter inconclusive (no result: SMN2 splice up)
COc1cccc(NC(=O)Nc2ccc3c(c2)CCC3)c1	FLuc counter 4.3µM, NPC1 promoter act 2.2µM, Rab9 prom act 1.6µM, ELG1 DNA repair inconclusive (no result: SMN2 splice up)
CCOc1ccc(C(C)=O)cc1COC(=O)CNC(=O)C12CC3CC(CC(C3)C1)C2	ELG1 DNA repair inconclusive (no result: FLuc counter, NPC1 promoter act, SMN2 splice up, Rab9 prom act)
Cc1ccc2c(c1)COc1c3ccc(C(=O)NCCO)cc3nn1-2	FLuc counter 4.78µM, ELG1 genotoxic 14.6µM, NPC1 promoter act 1.12µM, Rab9 prom act 1µM, ELG1 DNA repair inconclusive (no result: SMN2 splice up)
CCOc1ncccc1C(=O)Nc1cc(C(F)(F)F)ccc1N1CCOCC1	none (no result: SMN2 splice up)
Cc1cc(NCc2ccccn2)n2ncc(-c3ccccc3)c2n1	FLuc counter 4.3µM, ELG1 genotoxic inconclusive, NPC1 promoter act 0.5µM, Rab9 prom act inconclusive, ELG1 DNA repair inconclusive (no result: SMN2 splice up)
CCCCc1nc2cc(C(=O)N3CCCC(COC)C3)ccc2o1 (stereo unspecified)	FLuc counter 16.9µM, ELG1 genotoxic inconclusive, NPC1 promoter act 3.98µM, Rab9 prom act 3.98µM, ELG1 DNA repair inconclusive (no result: SMN2 splice up)
C=CC(=O)c1ccc(CCCCCC)cc1	none (no result: FLuc counter, ELG1 genotoxic, SMN2 splice up, ELG1 DNA repair)
Cc1ccc(OCC(=O)Nc2ccc(F)cc2)cc1C	FLuc counter 19µM, ELG1 genotoxic inconclusive, ELG1 DNA repair inconclusive
COc1ccccc1N1CCN(C(=O)c2cc3c(=O)n(C)c4ccccc4c3s2)CC1	none (no result: ELG1 genotoxic, NPC1 promoter act, Rab9 prom act, ELG1 DNA repair)
O=c1oc2ccccc2cc1-c1ccc(O)cc1O	FLuc counter inconclusive
Cc1ccccc1OCCNC(=O)c1ccc2ccccc2n1	FLuc counter 4.78µM, ELG1 genotoxic 20.6µM, NPC1 promoter act inconclusive, SMN2 splice up 22.4µM, Rab9 prom act 3.16µM, ELG1 DNA repair inconclusive
CC(=O)Nc1ccccc1	none (no result: FLuc counter, NPC1 promoter act, Rab9 prom act)
COc1ccc(OCCNC(=O)c2ccc(C)cc2)cc1	NPC1 promoter act inconclusive, ELG1 DNA repair inconclusive (no result: SMN2 splice up)
Clc1ccc2[nH]c(-c3ccccc3)cc2c1	FLuc counter 11µM, ELG1 genotoxic inconclusive, NPC1 promoter act 3.2µM, SMN2 splice up inconclusive, Rab9 prom act 2.5µM, ELG1 DNA repair inconclusive
CCc1nnc(SCc2nc(-c3ccc(OC)cc3)oc2C)c2cc3sccc3n12	none (no result: ELG1 genotoxic, NPC1 promoter act, SMN2 splice up, Rab9 prom act, ELG1 DNA repair)
O=C(O)c1cc2cc(OCc3ccccc3)ccc2[nH]1	FLuc counter 19µM
